D2 ag-1 = D2 dopamine receptor (human) agonism; HEK293 T-REx D2 cells, calcium flux agonist mode; activation, % at 2 µM; 340,000 compounds, 0.53% hits; AID 485358;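 active = activation over 3 SD above normal in the single-dose calcium agonist read, cut at about 30% in these data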
Target sequence (P14416 whole entry, looked up): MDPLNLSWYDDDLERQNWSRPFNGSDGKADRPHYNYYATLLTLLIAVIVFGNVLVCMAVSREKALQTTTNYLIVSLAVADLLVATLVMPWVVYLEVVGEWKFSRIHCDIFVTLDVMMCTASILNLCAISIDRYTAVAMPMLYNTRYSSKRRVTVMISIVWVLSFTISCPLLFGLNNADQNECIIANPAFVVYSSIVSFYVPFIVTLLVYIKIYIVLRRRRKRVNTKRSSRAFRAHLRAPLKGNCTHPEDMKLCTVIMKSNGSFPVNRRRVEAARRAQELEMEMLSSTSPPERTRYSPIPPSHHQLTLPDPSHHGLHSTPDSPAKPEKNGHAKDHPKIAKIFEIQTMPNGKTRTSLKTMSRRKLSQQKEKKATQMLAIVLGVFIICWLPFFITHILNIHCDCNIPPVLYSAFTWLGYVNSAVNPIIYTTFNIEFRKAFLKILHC
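Tetracycline-induced HEK293 Trex cells with D2 receptor force-coupled to calcium signaling, plated overnight at 30 C and loaded with no-wash calcium dye. Calcium flux read kinetically for 180 s after compound addition; responses flag agonists.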
D2 antagonist = antagonists of human D2 dopamine receptor; P14416; 340,000 compounds, 2% hits; HEK293 TREx D2 cells, calcium flux, dopamine EC80; inhibition, % at 10 µM; in the data active = inhibition above about 30%; inactive = below that, where a call was filed
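Compounds are added to dye-loaded, induced HEK293 T-REx cells coupled to calcium release via D2; after a 3 min kinetic read an EC80 dopamine stimulus is given and fluorescence is recorded for 3 more min.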
D2 ag-2 = human D2 receptor agonism in beta-arrestin assay | activation, % (no concentration beside the values) | 360,000 compounds, 0.084% hits | P14416 | DiscoveRx PathHunter D2 beta-arrestin, luminescence, 90 min; 100% = 57 uM dopamine signal; in the data active = activation above about 40%; inconclusive = between about 15% and that limit
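Agonist mode: compounds alone added to overnight-plated D2 PathHunter cells for 90 min at 37 C, with 57 uM final dopamine (EC100) defining full response. Beta-arrestin recruitment detected by chemiluminescent reagent, read after 1 h at ambient temperature.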
D2 PAM-1 = D2 dopamine receptor (human) potentiation. HEK293 T-REx D2, calcium flux, EC20 dopamine potentiation. potentiation, % at 10 µM. 340,000 compounds, 0.34% hits;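 active = potentiation over 3 SD above the plate norm, cut at about 30% in these data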
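Using a no-wash calcium dye in inducible, force-coupled HEK293 Trex cells expressing D2, we tracked fluorescence each second for 180 s after compound, then for 180 s after EC20 dopamine to detect augmented signalling.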
D2 PAM-2 = human D2 receptor positive allosteric modulation; potentiation, % (concentration not given with the values); 360,000 compounds, 0.23% hits; DiscoveRx D2 beta-arrestin cells, luminescence, 90 min; 100% = 57 uM dopamine signal; in the data active = potentiation above about 50%; inconclusive = mostly about 30% to 49%
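PathHunter D2 cells, attached overnight at 37 deg C, received compound in DMSO plus dopamine at EC20 (50 nM final) for 90 min at 37 deg C. Beta-arrestin recruitment was read as luminescence after 1 h with detection reagent at ambient temperature.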
D3 ag = D3 receptor agonism confirmed, beta-arrestin readout | shares compounds with D2 ag-1 | DiscoveRx D3 beta-arrestin cells, luminescence, 90 min | Potency, µM (doses to about 76.9 µM), most hits filed as activators | 2,300 compounds, 4% hits | AID 720506; also: nearly all actives have a fitted effect of over 70% in size
D2 ag-3 = D2 receptor agonism, beta-arrestin counterscreen; shares compounds with D2 ag-1; DiscoveRx PathHunter D2 beta-arrestin, luminescence, 90 min; response scale: percent relative to full dopamine signal; Potency, µM (top dose mostly 76.9 µM), usual class: activators; 2,300 compounds, 5.9% hits; AID 720507; also: nearly all actives have a fitted effect of over 70% in size
Each line names hits and unclear results; the compound was inactive in the other large screens (follow-up assays come after a bar, where shown). A selection: hits, their analogues and other compounds. The true share with any hit is near 2.4%. Unless noted, calls follow the shape of the dose curve; as a rule, active = well fitted activation curve with a large enough effect; inconclusive = small, poorly fitted or top-dose-only effect; inactive = flat fitted curve, though single readings scatter.

CCOc1ccc(NC(=O)CCN2CCN(c3ccccc3F)CC2)cc1	D2 ag-1 79.0, D2 antagonist 76.9, D2 ag-2 inconclusive | D3 ag inconclusive | D2 ag-3 inconclusive
c1ccc(CCNCCOc2ccccc2)cc1	D2 ag-1 56, D2 antagonist 48 | D3 ag inactive | D2 ag-3 inactive
CC(C)OCCCN1C(=O)c2[nH]nc(-c3ccccc3O)c2C1c1ccc(OCc2ccccc2)cc1 (stereo not given)	none (no result: D2 antagonist, D2 ag-2, D2 PAM-2)
COc1cc(OC)c(Nc2nc3ccccc3c3nncn23)cc1Cl	none (no result: D2 antagonist, D2 ag-2, D2 PAM-2)
COc1ccccc1C(C)NCC(=O)NCC(=O)Nc1ccc(F)c(F)c1F (stereo not given)	none
Cc1cn2c(=O)c(S(=O)(=O)NCc3ccccc3Cl)c(C)nc2s1	none (no result: D2 antagonist, D2 ag-2, D2 PAM-2)
Cc1ccc(S(=O)(=O)N(C)C)cc1NC(=O)CN1CCCC1	none
O=C(C1CCN(S(=O)(=O)c2cccc3nsnc23)CC1)N1CCn2c1nc1ccccc12	none (no result: D2 ag-1, D2 antagonist, D2 PAM-1)
CCOC(=O)c1c(C)n(C)c2ccc(OCC(O)CNCCc3ccccc3)cc12 (stereo not given)	D2 antagonist 30.7 | D3 ag inactive | D2 ag-3 inactive
CCCn1c2ccccc2c2cnn(CC(=O)NCCCN3CCN(c4ccccc4)CC3)c(=O)c21	D2 antagonist 87.5 | D3 ag inactive | D2 ag-3 inactive
COc1ccc(/C=C/C(=O)Nc2ccccc2C(=O)N2CCCC2)cc1	none
CCCCc1nn2c(=O)cc(COC(=O)c3cccc(NC(=O)CCc4ccccc4)c3)nc2s1	none (no result: D2 antagonist, D2 ag-2, D2 PAM-2)
C[C@H](NC(=O)c1[nH]cnc1C(=O)N[C@H](C)c1ccccc1)c1ccccc1	none | D3 ag inactive | D2 ag-3 inactive
COc1ccc(C)cc1NC(=O)C(Sc1nnc(-c2cccs2)o1)c1ccccc1 (stereo not given)	none | D3 ag inactive | D2 ag-3 inactive
COc1ccc(CSc2nc(C)[nH]c2[N+](=O)[O-])cc1[N+](=O)[O-]	none
COc1cc(/C=C/C(=O)OCC(=O)Nc2cc(C)c(C)cc2[N+](=O)[O-])ccc1O	none | D3 ag inactive | D2 ag-3 inactive
Clc1ccc(CN2CCN(c3ncccn3)CC2)c(Cl)c1	D2 ag-1 76, D2 antagonist 90, D2 ag-2 79, D2 PAM-2 59 | D3 ag inconclusive | D2 ag-3 28µM
CC(=O)N1CCc2cc(S(=O)(=O)NCCCN3CCN(Cc4ccccc4)CC3)ccc21	D2 ag-1 42.1, D2 antagonist 43.8 | D3 ag inactive | D2 ag-3 inactive
CCOC(=O)c1cnc2cc(C(F)(F)F)ccc2c1Nc1ccc(F)cc1F	none (no result: D2 antagonist, D2 ag-2, D2 PAM-1, D2 PAM-2)
CC(C)N1CCN(S(=O)(=O)c2ccccc2)CC1	none
O=C(NCCCn1ccnc1)C(=O)NCC(c1cccnc1)N1CCN(c2ccccc2)CC1 (stereo not given)	D2 ag-1 43 | D3 ag inactive | D2 ag-3 inactive
CCCN(CCC)CCNC(=O)CN1C(=O)COc2ccc(S(=O)(=O)N3CCOCC3)cc21	D2 ag-1 37 | D3 ag inactive | D2 ag-3 inactive
COc1ccc(S(=O)(=O)N2CCCCCC2)cc1C(=O)N1CCCCC1	none
O=C(c1cncc(Br)c1)N1CCN(S(=O)(=O)c2ccccc2)CC1	none
CCCCC/C=C/C1=CC(=O)C[C@H](c2ccc3c(c2)OCO3)C1	D2 antagonist 31 | D3 ag inactive | D2 ag-3 inactive
CCOc1ccc(NC(=O)CN(C)C(=O)CCC2CCCCC2)cc1OCC	none | D3 ag inactive | D2 ag-3 inactive
Cc1ccsc1C(=O)NNC(=O)c1ccncc1	none | D3 ag inactive | D2 ag-3 inactive
COc1cc(/C=N/Nc2cc(C)nc(NS(=O)(=O)c3ccccc3)n2)ccc1O	none | D3 ag inactive | D2 ag-3 inactive
Cc1ccc(NC(=O)c2nc[nH]c2C(=O)NCCCCCNC(=O)OC(C)(C)C)cc1	none | D3 ag inactive | D2 ag-3 inactive
O=C(c1ccc(F)cc1)N(Cc1ccco1)C1CCS(=O)(=O)C1 (stereo not given)	none
COc1ccc(-c2nc3scc(CCNS(=O)(=O)c4cccs4)n3n2)cc1	none (no result: D2 antagonist, D2 ag-2, D2 PAM-2)
Cn1c(=O)oc2cc(S(=O)(=O)NCCN3CCN(c4ccccc4F)CC3)ccc21	D2 ag-1 54.9, D2 antagonist 76.5 | D3 ag inactive | D2 ag-3 inactive
Cc1ccc2c(c1)C(c1ccc(F)cc1)N(C(=O)c1ccc(OC(C)C)cc1)CC(=O)N2 (stereo not given)	none (no result: D2 antagonist, D2 ag-2, D2 PAM-2)
Cc1ccccc1N(C)C(=O)c1noc2c1COc1ccccc1-2	none (no result: D2 antagonist, D2 ag-2, D2 PAM-2)
C/C(O)=c1/ccc2cccc3nc(C)nc1c23	none | D3 ag inconclusive | D2 ag-3 inactive
CC(=O)N1c2ccccc2CC1C(=O)NCc1cccc(Cl)c1 (stereo not given)	none (no result: D2 antagonist, D2 ag-2, D2 PAM-1, D2 PAM-2)
O=[N+]([O-])c1ccc(OCC(O)CN2CCN(c3ccccc3F)CC2)cc1 (stereo not given)	D2 ag-1 78.8, D2 antagonist 90.6, D2 ag-2 inconclusive | D3 ag inconclusive | D2 ag-3 inconclusive
O=C(O)CCc1ccc(-c2cccs2)n1CCc1ccccc1	none (no result: D2 ag-1, D2 antagonist) | D3 ag inactive | D2 ag-3 inactive
COc1ccccc1N(CC(O)Cn1c(C)nc2ccccc21)S(=O)(=O)c1ccccc1 (stereo not given)	none
COc1cc2cc(CNc3ccccc3)c(=O)n(CC(=O)Nc3ccccc3)c2cc1OC	none (no result: D2 antagonist, D2 ag-2, D2 PAM-2)
CCOC(=O)CNC(=O)C12CC3CC(C1)CC(c1ccc(C)cc1)(C3)C2	none
CCOc1ccc(NC(=O)CN2C(=O)C(c3ccccc3)=NC23CCC(C)CC3)cc1 (stereo not given)	none (no result: D2 antagonist, D2 ag-2, D2 PAM-2)
COc1ccc(C(=O)Nc2ccc([N+](=O)[O-])cn2)cc1OC	none
CCOC(=O)c1c(-c2ccc(Cl)cc2)csc1NC(=O)CNCc1ccco1	D2 ag-1 51.3 | D3 ag inactive | D2 ag-3 inactive
CCOc1ccccc1-n1nnnc1SCC(=O)NC(=O)Cc1ccccc1	none | D3 ag inactive | D2 ag-3 inactive
CNC(=O)N(O)C1N(/N=C/c2cc(Br)ccc2O)C(=S)SC1(C)C (stereo not given)	D2 ag-1 48, D2 antagonist 50, D2 ag-2 59 | D3 ag inactive | D2 ag-3 inconclusive

Screening data (PubChem)
